Each structure is given as a SMILES string. Among all 48,000 compounds or so, about 13,000 (27%) showed an effect of 50% or more. The list shows a part of the results.

The test system of the experiment is Wolbachia pipientis. The experiment in a line: Anti-Wolbachia Cell-Based Screen. Conditions: 5 µM. Further details: scale not given: in the data most compounds retested in dose-response had high values. It counts as functional.
As for `O=C(O)c1cc(S(=O)(=O)N2CCOc3ccccc32)ccc1F`, the “Percent Effect” value is on record as 8.076%.
As for `CC(C)n1ccnc1C1CCN(C(=O)c2ccccn2)CC1`, the figure is -22.55%; as for `Cc1ccc2oc(N3CCN(CC(=O)NC(C)C)CC3)nc2c1`, 0.7244%; as for `CN(C)C(=O)N1CCCC2(CCN(c3ccsc3)C2=O)C1` (centres undefined), -73.81%.
With `CC(C)Cc1cc(C(=O)N2CCC(Cc3cnn(C)c3)C2)cc(O)n1` (centres undefined) the figure was 0.7528%; with `Cc1cccc2sc(NC(=O)CN3CCC(C)CC3)nc12`, -4.691%; with `O=C(c1ccc(O)nc1)N1CCC(Nc2cccnn2)CC1`, 95.42%.
As for `c1cnc(N2CCCn3c(nnc3Cn3cccn3)C2)nc1`, the figure is 3.271%; as for `CC(Cn1cncn1)NC(=O)c1cn(Cc2ccccc2F)nn1` (centres undefined), 8.945%.
In the case of `N#CCCN(Cc1cccnc1)C(=O)c1ccc(-n2cnnn2)cc1`, the “Percent Effect” value is 12.89%.
For `COCc1noc(CN2C(=O)OC[C@@H]2C(C)C)n1`, the “Percent Effect” value was found to be -2.73%.
As for `CC1c2ncc(Cn3cncn3)n2CCN1C1CCOCC1.O=C(O)C(F)(F)F` (centres undefined), the figure is -16.95%.
With `Cc1cc(CNC(=O)c2ccc(F)c(COCC3CC3)c2)no1` the figure was 7.35%; with `O=C(O)C(F)(F)F.O=C1NCC[C@]12CN(CC1CCOCC1)C[C@H]2c1ccccc1`, 108.1%.
With `COCCN(C)C[C@@H]1CN(C(=O)c2ccc(=O)n(C)c2)C[C@@H]1CO` the figure was 59.39%; with `N#Cc1ccc(CN(CC(N)=O)C2CCCC2)cc1`, -1.161%; with `Cc1nn(C(C)(C)C)c(=O)n1CC(=O)NCC(F)(F)F`, 1.676%.
Consider `CCN(CC)C(=O)c1ccc(CNc2ncc(C#N)cc2Cl)cc1`, for which the “Percent Effect” value was 2.172%.
With `CC(C)c1nn(C)c(N(C)C)c1CNCC(O)c1cccc(F)c1` (centres undefined) the figure was 133.5%; with `CNc1snc(C)c1C(=O)N1CCCC(n2nc(C)cc2C)C1` (centres undefined), -4.797%.
As for `O=C1CN(Cc2ccc(-c3ccccc3C(=O)O)cc2)CCN1`, the figure is 3.495%.
With `Cc1ccc(C(C)N(C)CCS(=O)(=O)CCC(N)=O)cc1` (centres undefined) the figure was 1.361%; with `O=C(O)C1CCN(c2ccc(Sc3ccc(Br)cc3)nn2)CC1`, -8.294%.
On to `COc1ccc(F)cc1CN1CCCC(c2cc(C(N)=O)[nH]n2)C1` (centres undefined), for which the “Percent Effect” value was -1.722%.
As for `COCCNC(=O)NCCS(=O)(=O)N1CCN(c2cccc(C)c2)CC1`, the figure is 9.148%; as for `COCC1c2nnn(C)c2CCN1C(=O)COc1ccccc1C` (centres undefined), 112%.
With `CCCN1CCC(c2nc3ccc(-c4cccc(F)c4)cn3n2)CC1.O=C(O)C(F)(F)F` the figure was 109.7%; with `CC(C)(C)c1nc(CN2CCCC2c2nnc3ccccn23)no1` (centres undefined), 104.6%.
With `COCc1cccc(S(=O)(=O)NCc2cnn(C)c2C)c1` the figure was 10.62%.

The values above are taken from ChEMBL document CHEMBL3988442, “University of Dundee, Small-Polar-MMV Screening Library” (2021).
